Values joined by “and” are separate entries in the source; they are usually repeats but may differ in a detail not shown here. Identical values can stand only once. Over roughly 110,000 compounds, “z-score” has its median near -0.1; the highest 2% begin near 2. This excerpt belongs to a sample that is enriched for the highest values. Active and inactive are the calls of the source.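 Rule for the calls: active = z-score in the third read window above 3 or below -3; inactive = the rest.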
biological target: Metabotropic glutamate receptor 8 (Rattus norvegicus) (UniProt P70579); assay: mGluR8 Gi/Go-coupled signaling modulation – cell-based, rat, thallium flux, HTS, primary screen (AID 488969); conditions: HEK293 rat mGluR8, GIRK (G protein-gated inwardly rectifying potassium channel) thallium flux, FluoZin2; at 10 µM; stronger effect = higher value; submaximal glutamate (EC20) added with thallium
Sequence (P70579 whole entry, looked up): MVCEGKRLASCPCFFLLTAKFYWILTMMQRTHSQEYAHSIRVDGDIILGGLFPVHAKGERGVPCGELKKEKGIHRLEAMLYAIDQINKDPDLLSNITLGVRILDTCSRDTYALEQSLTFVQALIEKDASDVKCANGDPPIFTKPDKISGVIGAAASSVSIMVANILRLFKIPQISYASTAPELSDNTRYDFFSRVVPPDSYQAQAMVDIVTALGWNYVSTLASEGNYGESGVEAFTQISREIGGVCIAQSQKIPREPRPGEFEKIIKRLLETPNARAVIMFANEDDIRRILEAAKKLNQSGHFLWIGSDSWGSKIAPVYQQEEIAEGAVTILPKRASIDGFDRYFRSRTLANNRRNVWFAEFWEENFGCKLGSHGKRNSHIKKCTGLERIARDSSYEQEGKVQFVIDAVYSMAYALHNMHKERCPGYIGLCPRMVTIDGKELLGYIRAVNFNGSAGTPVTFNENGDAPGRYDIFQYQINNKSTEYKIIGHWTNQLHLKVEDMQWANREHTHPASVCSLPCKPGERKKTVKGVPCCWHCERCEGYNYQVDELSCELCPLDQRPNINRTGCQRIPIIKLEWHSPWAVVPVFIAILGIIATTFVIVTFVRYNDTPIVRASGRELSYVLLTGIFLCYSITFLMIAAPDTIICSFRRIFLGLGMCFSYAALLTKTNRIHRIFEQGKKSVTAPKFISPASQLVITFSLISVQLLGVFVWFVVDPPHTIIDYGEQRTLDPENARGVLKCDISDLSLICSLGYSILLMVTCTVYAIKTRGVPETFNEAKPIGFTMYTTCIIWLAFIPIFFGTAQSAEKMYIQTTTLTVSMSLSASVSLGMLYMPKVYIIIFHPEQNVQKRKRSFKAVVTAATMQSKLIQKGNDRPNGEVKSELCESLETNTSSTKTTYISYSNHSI

Row | SMILES | z-score
1 | O=C(C1CCCN1S(=O)(=O)c1cccc2cccnc12)N1CCc2ccccc2C1 (stereo not given) | -0.115
2 | O=C(COc1ccccc1)NC(=S)N1CCc2ccccc21 | 10.1 (active)
3 | Cc1nc2ccccc2n1CCc1nc2c3ccccc3nc(=S)n2[nH]1 | -0.257
4 | FC(F)Sc1ccc(NC(=S)NCC2CCCCC2)cc1 | -0.233
5 | Cn1c(=O)cc(OCCCC(=O)NCc2ccc3c(c2)OCO3)c2ccccc21 | 8.84 (active)
6 | COc1ccc(C2=CC(=O)OC3(CCCCC3)O2)cc1 | -2.37
7 | Cc1ccc(C(=O)CC(=O)c2cc(Cl)ccc2O)cc1 | 7.14 (active)
8 | O=C(O)CSc1cccc2cccnc12 | -0.347 and 0.372
9 | Cc1ccc2oc(-c3cccc(NC(=S)NC(=O)c4cccs4)c3)nc2c1 | 3.78 (active)
10 | CCCCC1CC(CSc2ncn[nH]2)OC1=O (stereo not given) | -0.0735
11 | O=C(Nc1cccc(NC(=O)c2cccs2)c1)c1ccco1 | -0.313
12 | COc1ccc(CN(Cc2nc3ccccc3c(=O)[nH]2)C(=O)NC2CCCCC2)cc1 | -0.301
13 | Cc1ccc(C(=O)NC(=S)N2CCN(c3ccc([N+](=O)[O-])cc3)CC2)cc1 | 0.426
14 | CCOc1ccc(NC(=O)C23CC4CC(C2)CC(c2ccccc2)(C4)C3)cc1 | -0.381
15 | S=c1[nH]ccn1-c1cccc(Cl)c1 | 2.29
16 | O=C(NC(=S)N1CCN(Cc2ccc3c(c2)OCO3)CC1)c1cccc(Br)c1 | 9.35 (active)
17 | CCOC(=O)CSc1nnc(Cc2ccccc2)n1-c1cccc(Cl)c1 | -0.436
18 | O=C(CNC(=O)c1cccc(F)c1)N/N=C/c1cccc([N+](=O)[O-])c1 | -0.00152
19 | CCCCOc1ccc(-c2nnn(CC(=O)NCc3ccco3)n2)cc1 | 2.02
20 | Cc1ccc(/C=C(\NC(=O)c2ccc(C)cc2)c2nc(=S)[nH][nH]2)cc1 | 0.31
21 | CCOC(=O)Nc1ccc([N+](=O)[O-])cc1C | 0.0184
22 | Cc1cc([N+](=O)[O-])c(C(C)(C)C)cc1N | 1.32
23 | Cc1ccc2cccc(N=Cc3c(C)[nH]n(-c4ccccc4)c3=O)c2n1 | 0.282

Row | SMILES | z-score
24 | Cn1c(-c2ccccc2)cccc1=O | 0.333
25 | Cc1ccccc1Cn1cc(NC(=O)c2nc3ncccn3n2)cn1 | 2.77
26 | OCCCCNCc1ccc(OCc2ccccc2Cl)cc1 | 2.17
27 | C(=C\c1ccccc1)/CSc1nnc(-c2ccccc2)n1Cc1ccco1 | -0.701
28 | COc1ccc(Nc2ccc(S(=O)(=O)N3CCCCC3)cc2[N+](=O)[O-])cc1Cl | 0.547
29 | N#C/C(=C(/O)COC(=O)Cc1c[nH]c2ccccc12)c1nc2ccccc2[nH]1 | -0.819
30 | COc1ccc(-c2cc(C#N)nc(N3CCN(c4ccccc4)CC3)n2)cc1 | -0.103
31 | COc1ccccc1N(CN1CCCC1=O)C(=O)c1ccccc1F | -0.699
32 | COc1ccc2c(C)cc(=O)[nH]c2c1 | -0.159
33 | O=C(N/N=C/C=C/c1ccccc1)c1cccc(Br)c1 | 0.831
34 | COC(=O)CSc1n[nH]c(-c2cccnc2)n1 | 2.21
35 | Cn1c(SCC(N)=O)nnc1-c1ccccc1 | 0.403
36 | O=C1C=C(NCc2ccccc2)CCC1 | -0.0868
37 | CCCCOc1ccc(-c2nc(/C=N/c3nccs3)c(O)o2)cc1 | 2.84
38 | COc1ccc(O)c(/C=N\NC(=O)CCn2nnc3ccccc32)c1 | -0.125
39 | O=C(CCSc1nc(-c2ccc3c(c2)OCO3)cc(C(F)(F)F)n1)NCc1ccco1 | 0.587
40 | CCCCn1c(N)c(C(=S)NC(=O)CC(C)(C)C)c(=O)n(C)c1=O | 9.54 (active)
41 | O=C(Nc1nnc(C2CC2)o1)c1ccc(S(=O)(=O)N2CCCc3ccccc32)cc1 | 1.85
42 | COc1ccc(NC(=O)c2ccco2)cc1NC(=O)c1ccc(Br)o1 | -0.82
43 | CCOC(=O)c1cnc2ccc(C)cc2c1Sc1ccc(F)cc1 | -0.262
44 | Cc1nc(NCCc2ccc(S(N)(=O)=O)cc2)c2c(C)c(C)sc2n1 | 6.05 (active)
45 | CC1(C)CN=C(N2CCN(c3ncnc4sc5c(c34)CCCC5)CC2)S1 | 5.02 (active)
46 | Cc1ccc(-n2cc(-c3ccc([N+](=O)[O-])cc3)[nH]c2=S)c(C)c1 | 2.99

Row | SMILES | z-score
47 | CCc1cc(C(=O)OC)c(NC(=O)CCC(=O)O)s1 | -0.105
48 | O=[N+]([O-])c1ccc(OCC(O)CN2CCN(c3ccccc3F)CC2)cc1 (stereo not given) | -0.357
49 | CCCCOc1ccc(-c2nc(=S)[nH][nH]2)cc1 | 0.294
50 | CCN1CCN(C(=S)NCc2ccc(C)cc2)CC1 | 0.0391
51 | CCn1c(SCc2ccc(Cl)cc2)nc2nc3c(cc2c1=O)CCCC3 | 0.193
52 | O=C(CSc1nc(-c2ccc(F)cc2)cc(C(F)(F)F)n1)NCCN1CCOCC1 | 0.00416
53 | Cn1c(=O)c2c(ncn2CC(=O)N/N=C/C(Br)=C/c2ccccc2)n(C)c1=O | 0.116
54 | CCOC(=O)c1ccc2ncc(C(=O)OCC)c(NCCN(C)C)c2c1 | -0.571
55 | COc1ccc(CN2C(=O)c3ccccc3C(/C=N/OCc3ccc(Cl)cc3)C2=O)cc1 (stereo not given) | 0.378
56 | O=C(NCC1CCCO1)C1CCN(S(=O)(=O)c2cccc3cccnc23)CC1 (stereo not given) | -0.104
57 | COc1ccc(/C=N\N=C2/SC(CC(=O)O)C(=O)N2c2ccc(O)cc2)cc1OC (stereo not given) | -0.0449
58 | CCNC(=O)CN(c1ccc(OC)c(OC)c1)S(=O)(=O)c1ccccc1 | -0.11
59 | CC1(C)Cc2nc(NCCCO)c(C#N)cc2CO1 | 2.93
60 | Cc1sc(NC(=O)C2C3CCC(O3)C2C(=O)O)c(C(=O)OC(C)C)c1-c1ccc(Cl)cc1 (stereo not given) | -0.429
61 | Cc1nc2ccc(S(=O)(=O)NCC(=O)N3CCCCC3)cc2s1 | -0.09
62 | COc1ccc(-c2nc(C)ncc2-c2csc(C)n2)c(O)c1 | -0.348
63 | COc1ccc2nc(C)cc(SCC(=O)N/N=C/c3ccccc3)c2c1 | 0.834
64 | COc1ccc(-c2nc(-c3cccc(C)c3)[nH]c(=O)c2C#N)cc1 | -0.296
65 | CCN1CCN(C(c2ccccc2)c2nnnn2CCc2ccc(OC)c(OC)c2)CC1 (stereo not given) | 0.256
66 | CCOC(=O)c1c(-c2ccccc2)oc2ccc(O)c(CN3CCCC3)c12 | 1.41
67 | COc1ccc(Nc2ccc(S(=O)(=O)N3CCCCC3)cc2[N+](=O)[O-])cc1OC | 2.43
68 | COc1ccccc1N1C(=O)C2ON(c3ccccc3)C(c3ccc(N(C)C)cc3)C2C1=O (stereo not given) | 0.0686
69 | CN(C)c1ccc(/C=N\NC(=S)SCN2C(=O)C3CCC(C)(C2=O)C3(C)C)cc1 (stereo not given) | 1.74

Row | SMILES | z-score
70 | Cc1ccc(C)c(N2CCN(c3ccc(N4C(=O)COCC4=O)cc3[N+](=O)[O-])CC2)c1 | -0.128
71 | CCOC(=O)C1=C(C)NC(=O)C(C(N)=O)C12CCCC2 (stereo not given) | -0.24
72 | Cc1ccc(NC(=O)c2ccncc2)cc1[N+](=O)[O-] | -0.142
73 | Clc1ccc(-c2cc(CSc3cccc(Cl)c3)on2)cc1 | -0.234
74 | CCOC(=O)c1sc(C)c2c(=O)n(CC)nnc12 | 0.154
75 | COc1cccc(/C=N/n2cnc3ccccc32)c1OC | -0.147
76 | CCSc1nnc(NC(=O)CC)s1 | 5.27 (active)
77 | c1ccc(-c2nnc(-c3ccccc3)c(-c3c[nH]c4ccccc34)n2)cc1 | 0.446
78 | CCOC(=O)CNC(=O)CSc1nc(N(C)C)nc(N2CCOCC2)n1 | -0.116
79 | CC(C)n1c(O)c(N=Nc2ccc(Cl)nn2)c2ccccc21 | 3.42 (active)
80 | O=C(OCc1ccccc1)C1CCCN1C(=O)c1cccs1 (stereo not given) | -0.219
81 | COc1cccc(OC)c1OCCCCCc1c(C)n[nH]c1C | -0.231
82 | O=C(NCc1ccccn1)c1ccc(CNS(=O)(=O)c2ccc(F)cc2)cc1 | -0.111
83 | O=C(CN(Cc1ccccc1)C1=NCCS1)c1ccccc1 | -0.754
84 | Cc1cc(NS(=O)(=O)c2ccc(NC(=S)NC(=O)c3ccc(F)cc3)cc2)no1 | -0.0103
85 | COc1ccccc1NC(=O)c1ccc(NC(=O)COC(=O)CC(NC(=O)c2ccccc2Cl)c2ccccc2)cc1 (stereo not given) | -0.112
86 | Cc1ccc(/C=C/S(=O)(=O)N2CCC(C(=O)O)CC2)cc1 | -0.628
87 | CS(=O)(=O)Nc1ccccc1Oc1ccccc1 | 0.607
88 | Cc1ccccc1OCC(=O)O/N=C(\N)Cc1cccs1 | 3.93 (active)
89 | Nc1nc(NCc2ccccc2)nc(NCc2ccccc2)c1[N+](=O)[O-] | -0.14
90 | CCCCn1c(SCC(=O)Nc2cc(C)on2)nnc1-c1cccnc1 | 2.11
91 | C=C(Br)Cn1c(CC(C)C)nc2ccccc21 | -0.262
92 | CC1SCC(=O)N(CC(=O)NCc2ccccc2)C1=O (stereo not given) | -0.233

Row | SMILES | z-score
93 | OC1CCCN(c2c3c(nc4cc(-c5cccc(Cl)c5)nn24)CCC3)C1 (stereo not given) | -0.591
94 | CSc1nc(N2CCCC2)c2c(c1C#N)CC(C)(C)OC2 | -0.933
95 | Cc1csc(NC(=O)C(Cc2ccccc2)n2cccc2)n1 (stereo not given) | 5.2 (active)
96 | COc1ccc(CNC(=O)Cc2c(C(=O)O)[nH]c3ccccc23)cc1 | -0.136
97 | COc1ccc(-c2nc(NC(=O)CSc3nnc4ccccn34)ns2)cc1 | -0.0274
98 | CC(C)CCNc1nc2c(cc1C#N)COC(C)(C)C2 | -0.377
99 | CN(C)CCCNc1oc(-c2ccc(Cl)cc2)nc1C#N | 1.35
100 | C=CCn1c(NCCc2ccccc2)nc2c1c(=O)n(C)c(=O)n2C | 0.0292
101 | Cn1c(=O)oc2cc(S(=O)(=O)NCCN3CCN(c4ccccc4F)CC3)ccc21 | -0.14
102 | CCC1=NN(C(=O)c2ccc(C)cc2)C(O)(c2ccc(Br)cc2)C1 (stereo not given) | 0.175
103 | NC(=O)CSc1nc(O)cc(=O)n1-c1ccccc1 | 0.418
104 | Cc1ccccc1NC(=O)c1cn(-c2ccccc2)nc1-c1ccccc1 | 0.316
105 | COc1ccc(CC(=O)Nc2cc(=O)n(C)c(=O)n2C)cc1 | 2.78
106 | C/C(CC(=O)Nc1ccccc1-c1ccccc1)=N\NC(=O)COc1ccc(C)cc1Br | 0.458
107 | C=CCNC(=S)NC1CC(C)(C)NC(C)(C)C1 | 0.609
108 | CCn1c2ccccc2c2cc(/C=N/n3cn[nH]c3=S)ccc21 | 11.5 (active)
109 | CCOC(=O)c1c(NC(=S)NC)sc2c1CC(C)(C)SC2 | 12.5 (active)
110 | COc1cc2c(cc1OC)C(C(=O)NCCN1CCOCC1)C1c3ccccc3CCN1C2=O (stereo not given) | -1.12
111 | S=c1[nH]nc(-c2ccc(Br)cc2)n1Cc1ccco1 | 2.41
112 | N#Cc1ccccc1CSc1ccc(-c2nc3ccccc3[nH]2)cn1 | -0.154
113 | CCOc1ccc(C(=O)Nc2cc(=O)n(C)c(=O)n2C)cc1 | -0.395
114 | CC(=O)Nc1ccc([N+](=O)[O-])cn1 | -0.229
115 | O=C(CCCN1C(=O)c2cccc3cccc(c23)C1=O)N1CCN(c2ccccn2)CC1 | 0.0204
